Compound activity as filed in PubChem.
mHtt clearance: clearance of mutant huntingtin inclusions, primary screen, imaging, HeLa Exon1htt(103Q)mCFP, confocal imaging | aggregate imaging; zero = plate's median compound well | inhibition, % at 1.5 µM | 0.42% of 47,000 active | AID 853, 2007;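 active = inhibition of aggregate fluorescence above about 70%, also judged a hit by eye on the cell image, limit read from the data, passing the limit was not always enough; inconclusive = no rule stated for this call; inactive = not judged a hit on image review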;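 also: cells exposed to compound for three days before fixation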
D1 allo mod: D1 CRE-luciferase signal change, two-sided – cell-based, HEK293 D1, dopamine EC30, D1 allosteric modulator project, primary screen; D(1A) dopamine receptor (Homo sapiens), P21728; dopamine EC30 potentiation; actives deviate in either direction; 5.9% of 58,000 active; B-score at 10 µM;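 active = luminescence count or its row- and column-corrected plate score outside the 99.7% band of the plate's sample wells, on either side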
M1 agonist: M1 muscarinic receptor agonists, primary screen, CHO-M1 cells, Fluo-4 calcium, agonist mode. Muscarinic acetylcholine receptor M1. AID 626, 2007. 3% of 64,000 active. B-score at 10 µM. Fluo-4 calcium fluorescence; active compounds read high;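 active = fluorescence rise, raw or as B-score row- and column-corrected plate score, outside the 99.7% band of its plate's samples, either direction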
M1 antag: antagonists of rat M1 muscarinic receptor; Muscarinic acetylcholine receptor M1 (Rattus norvegicus), P08482; CHO-M1 cells, Fluo-4 calcium, ACh EC80 antagonist mode; active compounds read low; B-score at 10 µM; 3.4% of 64,000 active; AID 628, 2007;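 active = calcium fluorescence response, raw or row-and-column corrected B-score, differing from the plate sample mean either way at a set confidence level, mostly lower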
Target sequence (P08482 whole entry, looked up): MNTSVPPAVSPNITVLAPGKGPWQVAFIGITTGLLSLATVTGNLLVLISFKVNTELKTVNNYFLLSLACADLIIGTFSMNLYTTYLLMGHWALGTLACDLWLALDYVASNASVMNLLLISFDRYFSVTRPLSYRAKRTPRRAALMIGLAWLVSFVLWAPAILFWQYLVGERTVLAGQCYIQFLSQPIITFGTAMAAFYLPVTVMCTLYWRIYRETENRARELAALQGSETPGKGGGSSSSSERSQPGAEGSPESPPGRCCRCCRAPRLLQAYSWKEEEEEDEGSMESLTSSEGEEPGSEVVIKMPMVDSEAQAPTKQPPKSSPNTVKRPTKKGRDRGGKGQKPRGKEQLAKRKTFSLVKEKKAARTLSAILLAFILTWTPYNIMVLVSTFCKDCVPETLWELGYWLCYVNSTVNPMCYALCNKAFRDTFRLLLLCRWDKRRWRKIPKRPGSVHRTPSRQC
M1 agonist conf: rat M1 muscarinic receptor agonists, confirmation, CHO-M1 cells, Fluo-4 calcium, duplicate retest; shares compounds with M1 agonist; 19% of 1,700 active; Fluo-4 calcium fluorescence, agonist mode; actives lie on both sides; fluorescence change (max-min) at 10 µM; AID 1488, 2009;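 active = fluorescence change differs from the solvent-only DMSO control mean at a set confidence level in both duplicate runs; inconclusive = differs from solvent-only control mean in just one of two runs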;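 also: an EC20 dose of acetylcholine follows compound addition during the same imaging run; raw fluorescence intensity difference in instrument units with no normalization to controls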
M4 ag counter: agonist activity at rat M4 receptor, confirmation, counter-screen for M1 allosteric modulator project, cell-based, agonist mode; fluorescence change (max-min) at 10 µM; shares compounds with M1 agonist; 9% of 1,700 active; CHO M4/Gqi5 cells, Fluo-4 calcium fluorescence; actives lie on both sides; AID 1741, 2009;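 active = fluorescence change differing from the plate's solvent-only control wells at 99.7% confidence in both duplicates, whether higher or lower; inconclusive = differs from solvent controls in only one of two duplicates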
* = called active by the depositor; ? = inconclusive; . = no result given. Rows were chosen to be rich in hits. Some 9.1% of all compounds tested hit in one or more screens of this group.

SMILES	mHtt clearance	D1 allo mod	M1 agonist	M1 antag	M1 agonist conf	M4 ag counter
COc1ccc(C(=O)Cn2c(Br)nc3c2c(=O)n(C)c(=O)n3C)cc1OC	.	.	-0.62	-0.5	.	.
OCC12COC(c3ccccc3)N1C(c1ccccc1)OC2 (configuration not stated)	-29	-0.49	8.3*	0.8	-16	?
COc1ccc(-c2[nH]nc3c2C(c2ccoc2)C(C#N)=C(N)O3)cc1 (configuration not stated)	9	.	.	.	.	.
O=C(Nc1ccc(S(=O)(=O)N2CCN(Cc3ccccc3)CC2)cc1)c1cnccn1	-28	-1.7	-0.89	-0.69	.	.
CCCCn1c(-c2cccs2)nc2nc3ccccc3nc21	4	.	.	.	.	.
O=C(c1ccc(Cn2c(=O)[nH]c3ccccc3c2=O)cc1)N1CCN(c2ccccn2)CC1	.	-0.52	3.8*	-1	-7.7	-20
CCOC(=O)N1CCC(NC(=O)C2CCCN(Cc3nc(-c4cccc(Cl)c4)oc3C)C2)CC1 (configuration not stated)	.	-2.3	10*	-4.4*	-5.4	-56
CC(=O)N1CCN(c2ccccc2NC(=O)COc2cc(C)ccc2C(C)C)CC1	-30	-5.3*	4.3*	-0.87	-26*	-56
COc1cc(OC)c(CN2CCCCCCC2)cc1Br	44	.	.	.	.	.
O=c1oc2c3c4c(cc2c2c1CCC2)OCCN4CCC3	-47	1.3	24*	-1.4	111*	93
Cc1ccc(S(=O)(=O)c2cccc(S(=O)(=O)N3CCCC3)c2)cc1S(=O)(=O)N1CCCC1	.	0.0003	4.2*	-6.4*	-13	?
COC(=O)c1ccc(CC(=O)c2ccc(O)cc2O)o1	-52	-2.2*	20*	0.13	37	11
Cc1cccc(N2CCN(C(=O)Cc3c(C(=O)O)[nH]c4ccc(Cl)cc34)CC2)c1C	66	0.69	0.65	1	.	.
O=C(Nc1cccc(Cl)c1)Nc1nccs1	12	-1.3	3.5*	-1.2	-11	?
Cc1nn(-c2ccccc2)c(Cl)c1C(=O)N1CCN(c2ncnc3c2cnn3-c2ccccc2)CC1	36	.	2.5*	-3.4*	-27*	-57
CC(CC(C)C(=O)Nc1ccccc1C(C)(C)C)C(=O)O (configuration not stated)	-5	.	.	.	.	.
CCc1c(-c2ccccc2)nc2nc(C)c(C)nn12	-111	-0.0036	46*	0.24	237*	219*
O=c1c2ccccc2nc2n1CCN2Cc1ccc(Cl)cc1	.	-2.6	5.6*	-1.8	?	-59
O=c1c2ccccc2nc2n1CCCS2	4	-1.5	0.071	0.61	.	.
O=C1CC(=O)N(CCc2ccc(F)cc2)C(=O)N1	40	.	.	.	.	.
Cc1onc(-c2ccccc2)c1C(=O)OCC(=O)Nc1ccc2c(c1)OCO2	38	-1.2	0.055	0.5	.	.
COc1ccccc1NC(=O)COC(=O)c1ccc(S(=O)(=O)NCc2ccco2)cc1	-18	.	-0.89	-0.7	.	.
O=C(NCC(=O)N(Cc1cccs1)C(C(=O)NC1CCCC1)c1ccco1)c1cccs1 (configuration not stated)	.	-1.9	3.2*	-1.2	-17	?
O=c1[nH]c2c(s1)C=Nc1ccccc1N2	.	-0.12	69*	-0.9	249*	227*
CC(C)OC(=O)c1c2nc3ccccc3nc2n2c1[nH]c(=O)c1ccccc12	.	0.11	7.9*	0.4	73*	113
Cc1cccn2c(=O)c3cc(C(=O)NCc4ccco4)c(=N)n(CCOCCO)c3nc12	-23	-0.68	12*	-0.94	107*	?
O=C(Nc1ccccc1C(=O)NC(Cc1c[nH]c2ccccc12)C(=O)O)c1ccco1 (configuration not stated)	-41	-0.32	-2.6*	0.013	-28*	-67
O=C(Nc1ccc(Cc2ccncc2)cc1)c1ccc(S(=O)(=O)N2CCOCC2)cc1	.	0.26	13*	-2.5*	-17	?
CCOc1ccc(-c2nnc(-c3ccncc3)o2)cc1	16	-0.99	0.15	-0.72	.	.
CC(C)c1ccc(-c2nc(N3CCCC3)nc3n[nH]c(N)c23)cc1	.	0.05	0.18	-0.0024	.	.
